# Results as given in PubChem BioAssay (NCI).
# About 79,000 compounds went through this panel and 15% of them were active in at least one assay; those are over-represented in the sample as a whole. Unmarked numbers belong to inactive results. Active and inactive are the calls of the source. Cut-off read from the data, not from the text of the source: active = growth inhibition above about 70%; inactive = the rest.
# Experiments:
# [1] = NCI Yeast Anticancer Drug Screen. Data for the wt1 strain (AID 149);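 note: 0% = growth of vehicle-treated wt1 cultures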; conditions: S. cerevisiae wt1 strain (SPY 50644) growth inhibition, hits give high values
# Procedure, shortened: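 Readout: yeast growth inhibition, normalised to vehicle controls, in the wt1 strain exposed to test compounds.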
# [2] = NCI Yeast Anticancer Drug Screen. Data for the rad50EPP+ strain (AID 151);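 note: 0% = growth of vehicle-treated control cultures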; conditions: S. cerevisiae rad50 mutant strain, hits give high values
# Procedure, shortened: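 Genetically defined yeast (rad50EPP+, DNA damage repair alteration) is grown with compound, and inhibition of growth is expressed relative to vehicle-treated controls.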
# [3] = NCI Yeast Anticancer Drug Screen. Data for the mgt1 strain (AID 153); conditions: S. cerevisiae mgt1 mutant growth inhibition, hits give high values
# Procedure, shortened: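 In the mgt1 strain, test compounds were added and growth inhibition was determined relative to vehicle-treated controls.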
# [4] = NCI Yeast Anticancer Drug Screen. Data for the rad50 strain (AID 155);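 note: 0% = growth of vehicle-only cultures of the same strain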; conditions: S. cerevisiae rad50 strain growth inhibition, hits give high values
# Procedure, shortened: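 Compounds were tested on a yeast strain with an engineered DNA damage repair alteration; the reported value is growth inhibition normalised to vehicle treatment.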
# [5] = NCI Yeast Anticancer Drug Screen. Data for the mec2-1 strain (AID 157); conditions: S. cerevisiae mec2-1 strain, hits give high values
# Procedure, shortened: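 Each compound was tested on mec2-1 yeast, a strain altered in DNA damage repair or cell cycle control. Growth inhibition is reported relative to vehicle.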
# [6] = NCI Yeast Anticancer Drug Screen. Data for the rad14 strain (AID 159);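 note: 0% = growth of vehicle-treated control cultures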; conditions: S. cerevisiae rad14 strain growth inhibition, hits give high values
# Procedure, shortened: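 Compound-treated yeast with a defined DNA-repair lesion; growth inhibition normalised to vehicle-treated cultures.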
# [7] = NCI Yeast Anticancer Drug Screen. Data for the sgs1 mgt1 strain (AID 161);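 note: 0% = growth of cultures given vehicle only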; conditions: S. cerevisiae sgs1 mgt1 strain, hits give high values
# Procedure, shortened: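 Mutant yeast exposed to compound; growth scored against vehicle-only wells.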
# [8] = NCI Yeast Anticancer Drug Screen. Data for the CLN2oe strain (AID 163);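 note: 0% = growth of vehicle-only control cultures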; conditions: S. cerevisiae CLN2oe strain, hits give high values
# Procedure, shortened: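 First, the altered yeast strain was treated with each compound; second, its growth was measured; finally, inhibition was derived by comparison with vehicle controls.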
# [9] = NCI Yeast Anticancer Drug Screen. Data for the cln2 rad14 strain (AID 165);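 note: 0% = growth equal to vehicle treated cultures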; conditions: S. cerevisiae cln2 rad14 strain, hits give high values
# Procedure, shortened: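 Test compounds were added to cln2 rad14 yeast cultures; inhibition of growth was then determined by comparison with vehicle treatment.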
# [10] = NCI Yeast Anticancer Drug Screen. Data for the bub3 strain (AID 167); conditions: S. cerevisiae bub3 mutant strain, hits give high values
# Procedure, shortened: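 Growth of a checkpoint-deficient yeast mutant is measured after compound exposure. Values represent inhibition relative to vehicle.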
# [11] = NCI Yeast Anticancer Drug Screen. Data for the wt2 strain (AID 169);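 note: 0% = growth of vehicle-treated yeast cultures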; conditions: S. cerevisiae wt2 strain growth inhibition, hits give high values
# Procedure, shortened: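 The panel's yeast strains carry defined changes in DNA repair or cell cycle genes. Each strain is grown with compound, and growth loss is scored relative to vehicle.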
# [12] = NCI Yeast Anticancer Drug Screen. Data for the mlh1 strain (AID 171);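 note: 0% = growth of vehicle-treated control cultures of the same strain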; conditions: S. cerevisiae mlh1 strain growth inhibition, hits give high values
# Procedure, shortened: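 Inhibition values reflect reduced yeast growth in the presence of compound, referenced to vehicle controls, using a strain chosen for its alteration in DNA repair or cell cycle control.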
# [13] = NCI Yeast Anticancer Drug Screen. Data for the sgs1 strain (AID 173);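 note: 0% = growth of vehicle-only control cultures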; conditions: S. cerevisiae sgs1 mutant, hits give high values
# Procedure, shortened: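 Vehicle-treated cultures served as reference for growth inhibition of a yeast strain altered in DNA damage repair or cell cycle control after compound exposure.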
# [14] = NCI Yeast Anticancer Drug Screen. Data for the mlh1 rad18 strain (AID 175); conditions: S. cerevisiae mlh1 rad18 strain growth inhibition, hits give high values
# Procedure, shortened: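 Inhibition values reflect reduced growth of mutant yeast versus vehicle-treated controls following compound exposure; the mutations affect DNA damage repair.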
# [15] = NCI Yeast Anticancer Drug Screen. Data for the rad18 strain (AID 177); conditions: S. cerevisiae rad18 mutant growth inhibition, hits give high values
# Procedure, shortened: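 Steps: expose repair-mutant yeast to compound; measure growth; express as inhibition relative to vehicle control.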
# [16] = NCI Yeast Anticancer Drug Screen. Data for the rad52 strain (AID 147);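 note: 0% = growth of vehicle-treated control cultures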; conditions: S. cerevisiae rad52 mutant growth inhibition, hits give high values
# Procedure, shortened: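 Inhibition of yeast growth, referenced to vehicle controls, was the measured output for a strain with defective DNA damage repair.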
# [17] = at 5.0 µM (retest, dose inferred, filed as 0.5)
# [18] = at 50.0 µM (retest, dose inferred, filed as 5.0)
smiles,measurement,setting,value
c1cncc(C(Nc2cccc3cccnc23)Nc2cccc3cccnc23)c1,growth inhibition,[1]; at 1.2 µM,0%
same,growth inhibition,[1]; at 3.7 µM,0%
same,growth inhibition,[1]; at 11.0 µM,1%
same,growth inhibition,[1]; at 33.0 µM,2%
same,growth inhibition,[1]; at 100.0 µM,0%
same,growth inhibition,[2]; at 1.2 µM,1%
same,growth inhibition,[2]; at 3.7 µM,14%
same,growth inhibition,[2]; at 11.0 µM,31%
same,growth inhibition,[2]; at 33.0 µM,47%
same,growth inhibition,[2]; at 100.0 µM,55%
same,growth inhibition,[3]; at 1.2 µM,4%
same,growth inhibition,[3]; at 3.7 µM,1%
same,growth inhibition,[3]; at 11.0 µM,3%
same,growth inhibition,[3]; at 33.0 µM,-70%
same,growth inhibition,[3]; at 100.0 µM,-45%
same,growth inhibition,[4]; at 1.2 µM,-103%
same,growth inhibition,[4]; at 3.7 µM,52%
same,growth inhibition,[4]; [17],25%
same,growth inhibition,[4]; at 11.0 µM,61%
same,growth inhibition,[4]; at 33.0 µM,76% (active)
same,growth inhibition,[4]; [18],44%
same,growth inhibition,[4]; at 50.0 µM,75.8% (active)
same,growth inhibition,[4]; at 100.0 µM,81% (active)
same,growth inhibition,[5]; at 1.2 µM,2%
same,growth inhibition,[5]; at 3.7 µM,1%
same,growth inhibition,[5]; [17],-26%
same,growth inhibition,[5]; at 11.0 µM,5%
same,growth inhibition,[5]; at 33.0 µM,12%
same,growth inhibition,[5]; [18],-2%
same,growth inhibition,[5]; at 50.0 µM,44.8%
same,growth inhibition,[5]; at 100.0 µM,15%
same,growth inhibition,[6]; at 1.2 µM,0%
same,growth inhibition,[6]; at 3.7 µM,9%
same,growth inhibition,[6]; at 11.0 µM,15%
same,growth inhibition,[6]; at 33.0 µM,25%
same,growth inhibition,[6]; at 100.0 µM,47%
same,growth inhibition,[7]; [17],28%
same,growth inhibition,[7]; [18],53%
same,growth inhibition,[7]; at 50.0 µM,54.4%
same,growth inhibition,[8]; at 1.2 µM,6%
same,growth inhibition,[8]; at 3.7 µM,3%
same,growth inhibition,[8]; at 11.0 µM,3%
same,growth inhibition,[8]; at 33.0 µM,3%
same,growth inhibition,[8]; at 100.0 µM,2%
same,growth inhibition,[9]; [17],1%
same,growth inhibition,[9]; [18],6%
same,growth inhibition,[9]; at 50.0 µM,27.9%
same,growth inhibition,[10]; at 1.2 µM,1%
same,growth inhibition,[10]; at 3.7 µM,4%
same,growth inhibition,[10]; [17],-10%
same,growth inhibition,[10]; at 11.0 µM,-7%
same,growth inhibition,[10]; at 33.0 µM,-11%
same,growth inhibition,[10]; [18],-12%
same,growth inhibition,[10]; at 50.0 µM,-13.8%
same,growth inhibition,[10]; at 100.0 µM,-8%
same,growth inhibition,[11]; at 1.2 µM,0%
same,growth inhibition,[11]; at 3.7 µM,9%
same,growth inhibition,[11]; at 11.0 µM,0%
same,growth inhibition,[11]; at 33.0 µM,2%
same,growth inhibition,[11]; at 100.0 µM,-1%
same,growth inhibition,[12]; at 1.2 µM,3%
same,growth inhibition,[12]; at 3.7 µM,1%
same,growth inhibition,[12]; at 11.0 µM,1%
same,growth inhibition,[12]; at 33.0 µM,4%
same,growth inhibition,[12]; at 100.0 µM,2%
same,growth inhibition,[13]; at 1.2 µM,11%
same,growth inhibition,[13]; at 3.7 µM,39%
same,growth inhibition,[13]; at 11.0 µM,59%
same,growth inhibition,[13]; at 33.0 µM,64%
same,growth inhibition,[13]; at 100.0 µM,62%
same,growth inhibition,[14]; [17],25%
same,growth inhibition,[14]; [18],40%
same,growth inhibition,[14]; at 50.0 µM,77.2% (active)
same,growth inhibition,[15]; at 1.2 µM,36%
same,growth inhibition,[15]; at 3.7 µM,89% (active)
same,growth inhibition,[15]; at 11.0 µM,92% (active)
same,growth inhibition,[15]; at 33.0 µM,94% (active)
same,growth inhibition,[15]; at 100.0 µM,94% (active)
COc1cc(C(C)(C)C)cc(OC)c1C(O)(c1c(OC)cc(C(C)(C)C)cc1OC)c1c(OC)cc(C(C)(C)C)cc1OC,growth inhibition,[16]; at 1.2 µM,-10%
same,growth inhibition,[16]; at 3.7 µM,33%
same,growth inhibition,[16]; at 11.0 µM,88% (active)
same,growth inhibition,[16]; at 33.0 µM,92% (active)
same,growth inhibition,[16]; at 100.0 µM,84% (active)
same,growth inhibition,[1]; at 1.2 µM,4%
same,growth inhibition,[1]; at 3.7 µM,42%
same,growth inhibition,[1]; at 11.0 µM,93% (active)
same,growth inhibition,[1]; at 33.0 µM,94% (active)
same,growth inhibition,[1]; at 100.0 µM,91% (active)
same,growth inhibition,[2]; at 1.2 µM,-1%
same,growth inhibition,[2]; at 3.7 µM,14%
same,growth inhibition,[2]; at 11.0 µM,87% (active)
same,growth inhibition,[2]; at 33.0 µM,92% (active)
same,growth inhibition,[2]; at 100.0 µM,83% (active)
same,growth inhibition,[4]; at 1.2 µM,25%
same,growth inhibition,[4]; at 3.7 µM,30%
same,growth inhibition,[4]; [17],33%
same,growth inhibition,[4]; at 11.0 µM,92% (active)
same,growth inhibition,[4]; at 33.0 µM,93% (active)
same,growth inhibition,[4]; [18],94% (active)
same,growth inhibition,[4]; at 50.0 µM,78% (active)
same,growth inhibition,[4]; at 100.0 µM,88% (active)
same,growth inhibition,[5]; at 1.2 µM,-22%
same,growth inhibition,[5]; at 3.7 µM,32%
same,growth inhibition,[5]; [17],81% (active)
same,growth inhibition,[5]; at 11.0 µM,90% (active)
same,growth inhibition,[5]; at 33.0 µM,94% (active)
same,growth inhibition,[5]; [18],96% (active)
same,growth inhibition,[5]; at 50.0 µM,79.7% (active)
same,growth inhibition,[5]; at 100.0 µM,90% (active)
same,growth inhibition,[6]; at 1.2 µM,-24%
same,growth inhibition,[6]; at 3.7 µM,-28%
same,growth inhibition,[6]; at 11.0 µM,88% (active)
same,growth inhibition,[6]; at 33.0 µM,91% (active)
same,growth inhibition,[6]; at 100.0 µM,86% (active)
same,growth inhibition,[7]; [17],13%
same,growth inhibition,[7]; [18],97% (active)
same,growth inhibition,[7]; at 50.0 µM,80.1% (active)
same,growth inhibition,[8]; at 1.2 µM,31%
same,growth inhibition,[8]; at 3.7 µM,45%
same,growth inhibition,[8]; at 11.0 µM,87% (active)
same,growth inhibition,[8]; at 33.0 µM,93% (active)
same,growth inhibition,[8]; at 100.0 µM,89% (active)
same,growth inhibition,[9]; [17],47%
same,growth inhibition,[9]; [18],96% (active)
same,growth inhibition,[9]; at 50.0 µM,77.3% (active)
same,growth inhibition,[10]; at 1.2 µM,-25%
same,growth inhibition,[10]; at 3.7 µM,44%
same,growth inhibition,[10]; [17],76% (active)
same,growth inhibition,[10]; at 11.0 µM,92% (active)
same,growth inhibition,[10]; at 33.0 µM,94% (active)
same,growth inhibition,[10]; [18],96% (active)
same,growth inhibition,[10]; at 50.0 µM,75.8% (active)
same,growth inhibition,[10]; at 100.0 µM,85% (active)
same,growth inhibition,[11]; at 1.2 µM,-17%
same,growth inhibition,[11]; at 3.7 µM,15%
same,growth inhibition,[11]; at 11.0 µM,92% (active)
same,growth inhibition,[11]; at 33.0 µM,94% (active)
same,growth inhibition,[11]; at 100.0 µM,82% (active)
same,growth inhibition,[12]; at 1.2 µM,-19%
same,growth inhibition,[12]; at 3.7 µM,-12%
same,growth inhibition,[12]; at 11.0 µM,89% (active)
same,growth inhibition,[12]; at 33.0 µM,94% (active)
same,growth inhibition,[12]; at 100.0 µM,88% (active)
same,growth inhibition,[13]; at 1.2 µM,-3%
same,growth inhibition,[13]; at 3.7 µM,4%
same,growth inhibition,[13]; at 11.0 µM,95% (active)
same,growth inhibition,[13]; at 33.0 µM,95% (active)
same,growth inhibition,[13]; at 100.0 µM,89% (active)
same,growth inhibition,[14]; [17],15%
same,growth inhibition,[14]; [18],93% (active)
same,growth inhibition,[14]; at 50.0 µM,76.1% (active)
same,growth inhibition,[15]; at 1.2 µM,-4%
same,growth inhibition,[15]; at 3.7 µM,10%
same,growth inhibition,[15]; at 11.0 µM,93% (active)
same,growth inhibition,[15]; at 33.0 µM,94% (active)
same,growth inhibition,[15]; at 100.0 µM,87% (active)
